# Test results taken from PubChem BioAssay AID720621 (The Scripps Research Institute Molecular Screening Center, 2013).
# This is one part of the list. Calls of active or inactive are those of the source.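 How the source made its calls: active means inhibition above the mean of test compounds lying between the control limits plus 3 SD of those (cut at about 14% in these data); inactive means the rest.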
# Target: Fibrinogen beta chain (Homo sapiens) (UniProt P02675)
# Test: DD(E) binders in alternate-peptide displacement assay, confirmation, counter-screen for fibrin DD(E)-Tn6 binding project, biochemical, fluorescence polarization, human fibrin (AID 720621);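 further: 0% = median of compound wells and 100% = wells with Aha-Tn7 blocking peptide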
# Settings: TRITC-Tn6 fluorescence polarization displacement, at 8.3 µM, hits give high values, 0% = median of compound wells, not DMSO
# Chain of Fibrinogen beta chain (Homo sapiens) (P02675 whole entry, looked up): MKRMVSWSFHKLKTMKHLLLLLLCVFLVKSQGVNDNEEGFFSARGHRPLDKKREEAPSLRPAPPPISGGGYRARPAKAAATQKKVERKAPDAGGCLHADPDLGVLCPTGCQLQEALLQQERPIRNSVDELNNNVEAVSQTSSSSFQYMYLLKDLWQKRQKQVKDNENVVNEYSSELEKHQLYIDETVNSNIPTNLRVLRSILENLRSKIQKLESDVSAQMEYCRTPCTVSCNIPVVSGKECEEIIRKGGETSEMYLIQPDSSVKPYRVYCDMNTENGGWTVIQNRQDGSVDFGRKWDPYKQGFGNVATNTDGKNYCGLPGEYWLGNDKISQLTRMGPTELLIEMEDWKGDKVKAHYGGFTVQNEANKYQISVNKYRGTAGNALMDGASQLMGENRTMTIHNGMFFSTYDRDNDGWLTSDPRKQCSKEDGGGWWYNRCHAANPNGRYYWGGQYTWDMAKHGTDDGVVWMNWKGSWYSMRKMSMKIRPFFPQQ
row,SMILES,inhibition
1,Cc1ccc(-c2nn(-c3ccccc3)cc2/C=C/C(=O)Nc2cccc(S(N)(=O)=O)c2)cc1,9.5% (inactive)
2,O=C(NCCNc1ccccc1[N+](=O)[O-])c1ccccc1F,1.36% (inactive)
3,Cc1nn(C)cc1N1C(=O)c2cccc3c(N)ccc(c23)C1=O,12.5% (inactive)
4,Oc1ccc(N=Cc2sc3ccccc3c2Cl)cc1,-3.72% (inactive)
5,Cc1cc(C)c2nc(NC(=O)C3CCCO3)sc2c1 (stereo unspecified),9.86% (inactive)
6,CCOCC(=O)NCc1ccc2c(c1)cc(C)n2C,3.45% (inactive)
7,COc1ccc(Nc2nc(-c3ccccc3)cs2)cc1,3.89% (inactive)
8,O=C(Nc1cccc(-c2nc3ccccc3[nH]2)c1)c1ccc(C(=O)Nc2cccc(-c3nc4ccccc4[nH]3)c2)cc1,4.67% (inactive)
9,O=c1[nH]n(-c2ccc([N+](=O)[O-])cc2)c(=O)c2ccccc12,-1.25% (inactive)
10,CCOC(=O)N1CCN(Cc2nc(N)nc(Nc3ccc(C)cc3)n2)CC1,-2.92% (inactive)
11,CN1c2ccc(C=O)c3c(C=O)ccc(c23)N(C)C1(C)C,1.94% (inactive)
12,Cc1cc2nc3c(=O)[nH]c(=O)nc-3n(C[C@H](O)[C@H](O)[C@H](O)CO)c2cc1C,53.3% (active)
13,Cc1ccc(-c2nc(C)sc2CC(=O)O)cc1,1.12% (inactive)
14,O=C(CCl)NNc1cccc(Cl)n1,-4.59% (inactive)
15,O=c1cc(Cn2nnc(-c3ccc(Cl)cc3)n2)nc2sccn12,0.44% (inactive)
16,COc1ccc(N2C(=O)NC(NS(=O)(=O)c3ccc(Cl)cc3)(C(F)(F)F)C2=O)cc1 (stereo unspecified),9.3% (inactive)
